This excerpt belongs to a sample that is enriched for hits.
Pf Dd2 inh = blocks in vitro growth of P. falciparum Dd2. P. falciparum Dd2 growth, SYBR Green, 72 h. Potency, µM (titrated, usually from 28.9 µM), without a hit: at the highest dose activity, negative = inhibition, hits mostly inhibitors. hit rate 4.3% among 120,000. AID 1347417; active = well fitted inhibition curve with a large enough effect;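 also: plate controls were DMSO vehicle for no effect and reference drug for full effect; nearly all actives have a fitted effect of over 65% in size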
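Readout: SYBR Green fluorescence, 485 nm excitation, 535 nm emission, after ~16 h lysis at 37C. Before that, Dd2-infected red cells (2.5% hematocrit) grew 72 h with compound, 29 uM top final concentration.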
Starred values were filed as active, the others as inactive; i = inactive; [ ] = another dose, or the depositor's remark. Potency is read from the fitted curve at half-maximal effect.

SMILES	Pf Dd2 inh
Cc1nn(-c2ccc(F)cc2)c(Oc2ccc(F)cc2F)c1CCC(=O)NCc1ccco1	i
c1ccc(CC2=NOC3(CCN(Cc4c[nH]c5ccccc45)CC3)C2)cc1	13µM*
Cc1cc(OCCN2CCOCC2)c(C)c2c1CC[C@@H]([C@H](C)C(=O)N1CCCCC1)C2	11µM*
CO[C@H]1C(=O)N(C(C)C)[C@H]1C1CCN(C(=O)c2cccnc2C)CC1	0%
Cc1cn2nc(C(=O)N3CCC(C(N)=O)CC3)cc2c(N2CCCC2)n1	4%
O=C(Cc1ccsc1)NC1CCc2nnc(C3CC3)n2CC1 (stereo not given)	3%
Cc1cccc(N2CCN(C(=O)C3CCCN(C(=O)c4cccnc4)CCC(=O)NCC3)CC2)c1 (stereo not given)	6%
O=C1NC(=NC2CCCC2)C2(CCN(Cc3ccc(F)cc3)C2)N1c1cc(F)cc(F)c1 (stereo not given)	2µM*
COc1cc(CN2CCC(C)(C#N)CC2)ccc1OCC(O)CN1CCOCC1 (stereo not given)	1%
Cc1ccc(S(=O)(=O)Cc2ccc(C(=O)N3CCN(c4cccc(C)c4C)CC3)o2)cc1	-10%
CCOC(=O)c1cc(-c2ccc(OC)cc2)n(CCC(=O)NCc2ccccc2OC)c1C	7.9µM*
Cc1ccc(-c2noc([C@@H]3Cc4nc[nH]c4CN3Cc3cccs3)n2)cc1	-21%[44.1 µM]
Cc1ccc(-n2cc(CN3CCC(CCO)CC3)c(-c3cccc(C)c3)n2)cc1	10µM*
CCOC(=O)Cn1c(=O)n(C2CCCCC2)c2nc(-c3ccc(Cl)cc3)nc(C(N)=O)c21	10%
Cc1c(CC(=O)NC2CCOC2=O)c2c(n1Cc1ccccc1F)CCCC2=O (stereo not given)	-7%
N#Cc1ccccc1CN1CCNc2nc(COc3ccccc3)n(Cc3ccccc3)c2C1=O	i
Cc1ccc(O[C@H]2CCOC[C@H]2NC(=O)CCN2CCCCO2)cn1	-9%
COc1ccc(CNC(=O)CSc2ncc3c(n2)-c2ccc(Cl)cc2N(Cc2ccc(F)cc2)S3(=O)=O)cc1OC	11µM*
CCOC(=O)c1c(C)[nH]c(C)c1S(=O)(=O)N1CCC(C(=O)N2CCN(c3cc(C)ccc3C)CC2)CC1	68%
C=C[C@H]1CN2CC[C@H]1C[C@@H]2CNC(=O)c1ccco1	i
COc1ccc(Cl)cc1C(=O)NCc1nnc2cc(-c3nc(C(C)C)no3)ccn12	-1%
Cc1ccc(-c2cn3c(n2)sc2cc(C(=O)NC4CCCCCC4)ccc23)cc1	1%
Cn1cc(CN2CCCC(C(=O)N3CCOCC3)C2)c(-c2ccc(C3CCCCC3)cc2)n1 (stereo not given)	-23%
c1ccc(CC2=NOC3(CCN(C4CCCCC4)CC3)C2)cc1	10µM*
C=CCn1cc(CN2CCOC(Cc3cccc(OC)c3)C2)c(C)n1 (stereo not given)	-24%
SMILES	Pf Dd2 inh
CN(Cc1ccc(F)cc1)C(=O)c1cn(Cc2ccccc2C(F)(F)F)nn1	-20%
CC(=O)Nc1ccc(C2(C(=O)N3CCCCCC3)CCC2)cc1	-21%
CCCCN(CCCC)S(=O)(=O)c1ccc2oc(C(=O)NCc3ccc(C)cc3)c(C)c2c1	8.9µM*
COc1ccc(CCNc2nc(SCc3ccc(Cl)cc3)nc3ccccc23)cc1OC	-17%
CN1CC(=O)N(C2CCCNCC2)Cc2c(NCc3cccc(Cl)c3)ncnc21 (stereo not given)	-16%
COCCNC(=O)c1cc(C2CC2)nc2onc(C3CCNC3)c12 (stereo not given)	3%
COC(=O)c1c(Oc2ccc(C(C)=O)cc2)nnc(-c2ccccc2)c1-c1ccccc1	23%
CCOCCOC1CCN(C(=O)c2ccccc2OC)CC1	48%
Cc1ccc(C)c(N2CCN(C(=O)C3CCCN(Cc4nc(-c5cccc(Cl)c5)oc4C)C3)CC2)c1 (stereo not given)	29%
Cc1oc2c(c1C(=O)N1CCOCC1)CN(CCC(C)C)CC2	-20%
CN1c2cc(C(=O)Nc3cccc(OC(F)(F)F)c3)ccc2C(=O)N2CCCCC21 (stereo not given)	-20%
Cc1noc(C)c1-c1cc2cc(CO)oc2c(NCC2CCOCC2)n1	i
Cc1ccc(C)n1-c1nnc(N2CCCC(C(=O)NCc3cccc(Br)c3)C2)s1 (stereo not given)	i
COc1ccc(Nc2c(-c3ccccn3)nc3ccc(Cl)cn23)cc1	-28%
C[C@H](c1ccccc1)N1C(=O)[C@@H]2CN(C(=O)c3cccs3)CCN2C1=O	-8%[44.1 µM]
CCOc1ccccc1NC(=O)C(Cc1ccccc1)NS(=O)(=O)c1ccc(Br)s1 (stereo not given)	-6%
CCn1ccc(C(=O)N2CCCn3ccnc3C2c2cnn(C)c2)n1 (stereo not given)	i
CC(=O)N1Cc2ccccc2NC(=O)C12CCNC2 (stereo not given)	18%[44.1 µM]
COc1ccc(-n2nc(C3CCN(Cc4ccc(C#N)cc4)CC3)[nH]c2=O)cc1	i
Cc1nc(C(C)C)cc(N2CCC(Oc3cccc(F)c3)(C(=O)O)CC2)n1	15%
COc1ccc(-c2nc(C3CC3)nc3c2CN(C(=O)c2ccccc2F)CC3)cc1	-11%
CC1(C(=O)Nc2ccc(F)cc2)CN(Cc2ccccc2)Cc2ccc(N3CCOCC3)nc21 (stereo not given)	6.3µM*
COc1cc(OC)c(NC(=O)c2ccc3nc(C(C)C)oc3c2)cc1Cl	-12%
O=C1CC(c2ccccc2)N(C(=O)C2CC2)CCCN(C(=O)c2cc3ccccc3[nH]2)CCN1 (stereo not given)	11µM*
O=C([C@H]1C[C@@H](F)CN1S(=O)(=O)c1cccc(Cl)c1)N1CCOCC1	12%
SMILES	Pf Dd2 inh
CCOC(=O)c1cnc2c(ccc3ccccc32)c1Nc1ccc(C(C)=O)cc1	5µM*
O=C(O)Cn1nc(N2CCN(c3ccc(F)cc3)CC2)ccc1=O	25%
CC(C)NC(=O)c1cc(-c2ccc(Cl)cc2Cl)nc2c1cnn2C	5%
COc1ccc(O)cc1CN1CCC2(CCNCC2)C1	-15%
COc1ccc(CN2CCCC3(Cc4ccccc4CNC3=O)C2)c(OC)n1 (stereo not given)	5µM*
CNC(=O)N1CCC(C2CCN(S(=O)(=O)c3ccc(F)cc3)C2)CC1 (stereo not given)	-20%
CN(CC1(CO)CCOCC1)C(=O)c1cc(COc2ccccc2)[nH]n1	-4%
FC(F)(F)c1ccc(CN2CC[C@H](c3nnc(-c4ccccc4)o3)C2)cc1	i
CN1c2cccnc2CN(Cc2ccc(C#N)cc2)CC[C@H]1CO	-17%[44.1 µM]
COc1ccc(NS(=O)(=O)c2ccc(-c3cnc(C4CC4)o3)cc2)cc1Cl	28%
COc1ccc(C2C=C(c3ccccc3)Nc3nc(NC(=O)/C=C/c4ccc(F)cc4)nn32)cc1 (stereo not given)	13µM*
COc1ccc(C(=O)NC[C@@H]2C=C(C)[C@H](Cc3nnc(-c4ccncc4)o3)C[C@H]2C(C)C)cc1	3.5µM*
Cc1ccc(-n2c(C)cc(C(=O)C(=O)Nc3ccccc3)c2C)c(C)c1	5µM*
CCOc1ccc(CC(=O)NCCc2csc(-c3ccc(Cl)cc3)n2)cc1	i
O=C1CC(c2ccccc2)N(Cc2ccncc2)CCCNCCN1 (stereo not given)	-14%

Screening data (PubChem BioAssay)
